PubChem BioAssay (NCATS)
Inconclusive results are not listed. The source made the active and inactive calls. Calls come from the whole dose curve; as a rule, active = well fitted curve in the direction sought with a large enough effect; inconclusive = small, poorly fitted or top-dose-only effect, or another doubt; inactive = no such curve, though single readings can be large; an effect the other way counts as inactive or inconclusive.

Legend:
[1] = target: Phospholipid hydroperoxide glutathione peroxidase GPX4 (Homo sapiens) (UniProt P36969); assay: Primary qHTS Assay for Inhibitors of Recombinant Selenoprotein Glutathione Peroxidase 4 (GPX4) (AID 1845192); note: nearly all actives have a fitted effect of over 65% in size
Sequence of Phospholipid hydroperoxide glutathione peroxidase GPX4 (Homo sapiens) (P36969 whole entry, looked up): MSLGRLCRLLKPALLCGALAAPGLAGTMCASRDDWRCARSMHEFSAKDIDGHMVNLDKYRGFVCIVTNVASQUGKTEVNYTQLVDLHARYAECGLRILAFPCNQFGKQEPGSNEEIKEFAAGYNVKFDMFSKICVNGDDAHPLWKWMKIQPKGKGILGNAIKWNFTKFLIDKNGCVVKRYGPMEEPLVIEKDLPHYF
Summary of the method: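 qHTS, GR-coupled: GPX4 200 nM + cpd 30 min RT → GSH 1 mM, NADPH 0.5 mM, GR 100 nM → CHP 0.5 mM start; fluor 340/450 at t0 and t15 min; no-enzyme wells as control.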

[2] = Quantitative High-Throughput drug screen in 47 multiple myeloma cell lines against the NCATS MIPE library collection: FR4_PLB cell viability assay (AID 1918924; note: nearly all actives have a fitted effect of over 35% in size; note: potency is the fitted concentration of half-maximal effect)
Summary of the method: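 Relative luminescence from CellTiter-Glo served as the viability signal, referenced to DMSO-treated (100%) and cell-free medium (0%) controls. Treatment lasted 48 hours at 37C with 500 cells per well.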

[3] = Quantitative High-Throughput drug screen in 47 multiple myeloma cell lines against the NCATS MIPE library collection: AMO1_DSMZ cell viability assay (AID 1918927; note: nearly all actives have a fitted effect of over 30% in size; note: potency is the fitted concentration of half-maximal effect)
Summary of the method: (§1)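 Myeloma cell lines, 500 cells per well, exposed to MIPE 4.0 library compounds for 48 h at 37C, 5% CO2. Viability from ATP by CellTiter-Glo luminescence; normalised to DMSO (100%) and media-only (0%) wells.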

[4] = Quantitative High-Throughput drug screen in 47 multiple myeloma cell lines against the NCATS MIPE library collection: EJM_DSMZ cell viability assay (AID 1918926; note: nearly all actives have a fitted effect of over 30% in size; note: potency is the fitted concentration of half-maximal effect)
Summary of the method: as §1

[5] = Quantitative High-Throughput drug screen in 47 multiple myeloma cell lines against the NCATS MIPE library collection: ARP1_JJKsccF8 cell viability assay (AID 1918928; note: nearly all actives have a fitted effect of over 40% in size; note: potency is the fitted concentration of half-maximal effect)
Summary of the method: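 Viability screen: myeloma cells (500/well) incubated 48 h at 37 °C, humidified 5% CO2, with pinned library compounds; CellTiter-Glo added, luminescence read; DMSO wells set 100%, medium-only wells 0%.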

[6] = Primary fluorescence-based thiol-reactive (MSTI) qHTS assay for identification of artifact compounds. (AID 1845221);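 note: series mostly up to about 54 µM; thiol-reactive compounds lower the probe fluorescence signal; nearly all actives have a fitted effect of over 65% in size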
Summary of the method: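 Probe: MSTI 4 uM, PBS pH 7.4, 2% DMSO. Incubation 1 h, RT, light-protected. Readout fluorescence 525/598 nm.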

[7] = Primary redox qHTS assay for identification of artifact compounds. (AID 1845223)
Summary of the method: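 Redox-cycling detection via DTT (250 uM final) oxidation coupled to Amplex Red (25 uM)/HRP (250 mU/mL) in HBSS. 15 min preincubation plus 30 min after DTT, room temperature. Ex/Em 525/598 nm; 4-parameter Hill fit against DMSO and 10 uM DA3003.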

[8] = Quantitative High-Throughput drug screen in 47 multiple myeloma cell lines against the NCATS MIPE library collection: Delta47_JCRB cell viability assay (AID 1918925; note: nearly all actives have a fitted effect of over 45% in size; note: potency is the fitted concentration of half-maximal effect)
Summary of the method: as §1

Measured: Potency

C[C@@H]1C(=O)O[C@H]2CC34[C@H]5C[C@@H](C(C)(C)C)C36[C@H](OC(=O)[C@@H]6O)O[C@@]4(C(=O)O5)[C@]21O (stereo partly drawn)
inactive: [1] | [2] | [3]

CCCCCCCCCCCCCCCC(=O)OC[C@@H](NC(=O)C(Cl)Cl)[C@H](O)c1ccc([N+](=O)[O-])cc1
inactive: [1] | [4] | [3] | [5]

Cc1ccc(-n2[nH]c(C)c(N=Nc3cccc(-c4cccc(C(=O)O)c4)c3O)c2=O)cc1C
active: [2] 20.9 µM
inactive: [1] | [3]

CC(C=CC=C(C)C=CC1=C(C)CCCC1(C)C)=CC=CC=C(C)C=CC=C(C)C=CC1=C(C)CCCC1(C)C
inactive: [1] inactive [at 0.409 µM]
active: [4] 6.62 µM | [3] 20.9 µM

CC1(C)O[C@@H]2C[C@H]3[C@@H]4CCC5=CC(=O)C=C[C@]5(C)[C@@H]4[C@@H](O)C[C@]3(C)[C@]2(C(=O)CO)O1
inactive: [1] | [2] | [4]
active: [5] 37.2 nM

C[C@H](CCC(=O)O)[C@H]1CCC2C3C[C@H](O)[C@@H]4C[C@H](O)CC[C@]4(C)C3CC[C@@]21C (stereo partly drawn)
inactive: [1] | [2] | [4] | [3] | [5]

N#Cc1c(C2CCNCC2)cc(-c2c(O)cccc2OCC2CC2)nc1N
active: [2] 23.5 µM | [8] 16600 nM | [4] 18.7 µM | [3] 13.2 µM
inactive: [6] | [7]

COc1ccc(Nc2nccc(NCCO)n2)cc1
inactive: [1] | [4] | [3] | [5]

COc1ccc2c(c1OC)C(=O)OC2[C@H]1c2c(cc3c(c2OC)OCO3)CCN1C (stereo partly drawn)
active: [2] 0.0526 µM | [8] 187 nM | [4] 2.09 µM | [3] 0.0743 µM

CCNC(=O)Nc1ccc(-c2nc3c(c(N4CCOC[C@H]4C)n2)CCN(C2COC2)C3)cc1
active: [2] 0.935 µM | [8] 743 nM | [4] 7.43 µM | [3] 1.32 µM | [5] 743 nM

CC[C@H]1OC(=O)[C@H](C)[C@@H](O[C@H]2C[C@@](C)(OC)[C@@H](O)[C@H](C)O2)[C@H](C)[C@@H](O[C@@H]2O[C@H](C)C[C@H](N(C)C)[C@@H]2O)[C@](C)(OC)C[C@@H](C)C(=O)[C@H](C)[C@@H](O)[C@]1(C)O
inactive: [2] | [8] | [4] | [3]

CC(C)N1[N]C(=C2C=c3cc(O)ccc3=N2)c2c(N)ncnc21
active: [2] 0.296 µM | [8] 264 nM | [4] 3.72 µM | [3] 0.662 µM | [5] 83.3 nM

C[C@@]12C(=O)OC(=O)[C@@]1(C)C1CCC2O1
active: [2] 1.48 µM | [8] 935 nM | [4] 2.64 µM | [3] 1.32 µM

CC(=O)[C@]1(O)Cc2c(O)c3c(c(O)c2[C@@H](O[C@H]2C[C@H](N)[C@@H](O)[C@H](C)O2)C1)C(=O)c1ccccc1C3=O
active: [2] 0.469 µM | [8] 105 nM | [4] 0.118 µM | [3] 0.833 µM

CC(=O)N1CCN(c2ccc(OCc3nn(C)c(C)c3-c3cccc4c(CCCOc5cccc6ccccc56)c(C(=O)O)n(Cc5cccnc5)c34)cc2)CC1
active: [2] 10.5 µM | [8] 332 nM | [4] 0.105 µM | [3] 0.0526 µM

COc1cc(OC)cc(-c2ccc3ncc4ccc(=O)n(-c5ccc(N6CCNCC6)c(C(F)(F)F)c5)c4c3c2)c1
active: [2] 4.69 µM | [8] 1480 nM | [4] 5.9 µM | [3] 1.18 µM | [5] 3320 nM

C=CC(=O)Nc1cc(NC(=O)c2ccc(C)c(NC(=O)c3ccno3)c2)cc(C(F)(F)F)c1
active: [2] 26.4 µM | [8] 9350 nM | [4] 16.6 µM | [3] 5.26 µM

CCc1cnn2c(NCc3ccc[n+]([O-])c3)cc(N3CCCC[C@@H]3CCO)nc12
active: [2] 0.0187 µM | [8] 33.2 nM | [4] 0.0187 µM | [3] 0.0235 µM

N[C@H]1CN(c2c(F)cc3c(=O)c(C(=O)O)cn(C4C[C@@H]4F)c3c2Cl)CC12CC2 (stereo partly drawn)
inactive: [6] | [7] | [2] | [8] | [3]

CNC(=O)c1ccc(Nc2cc(Nc3ccccc3S(=O)(=O)C(C)C)c3cc[nH]c3n2)nc1
active: [2] 4.69 µM | [8] 662 nM | [4] 6.62 µM | [3] 2.09 µM

CC(C)N(CC[C@H](c1ccccc1)c1cc(CO)ccc1O)C(C)C
inactive: [2] | [8] | [4] | [3] | [5]

C[C@]12CCC(=O)C=C1[C@@H]1CC1[C@H]1[C@H]3[C@@H]4C[C@H]4[C@@]4(CCC(=O)O4)[C@@]3(C)CC[C@H]12 (stereo partly drawn)
inactive: [2] | [8]

C[C@H]1C[C@H]2[C@@H]3CCC4=CC(=O)C=C[C@]4(C)[C@@H]3C(=O)C[C@]2(C)[C@@]1(O)C(=O)CO
inactive: [2] | [8] | [4] | [3]

O=C1NC(=O)[C@@H](c2cn3c4c(cccc24)CCC3)[C@H]1c1c[nH]c2ccccc12
active: [2] 0.0743 µM | [8] 235 nM | [4] 20.9 µM | [3] 0.0469 µM

CCCCCN=C(N)NN=Cc1c[nH]c2ccc(OC)cc12
active: [2] 2.35 µM | [8] 13200 nM | [4] 13.2 µM | [3] 1.32 µM
